In PubChem BioAssay AID504374 (National Center for Advancing Translational Sciences (NCATS), 2011):
About 100 (6.7%) of roughly 1,500 compounds were called active. Inconclusive results (about 7%) are left out. The call rests on the fitted dose curve; in most records, active means well fitted inhibition curve with a large enough effect; inconclusive means small, poorly fitted or top-dose-only effect, or effect the other way; inactive means flat fitted curve, though single readings scatter. The entries come from a sample that favours actives as a whole. A call without a number means that no potency is given here.

Target: Runt-related transcription factor 1 (Homo sapiens) + Core-binding factor subunit beta (Homo sapiens) (UniProt Q01196+Q13951)
Assay: qHTS Assay for Compounds Blocking the Interaction Between CBF-beta and RUNX1 for the Treatment of Acute Myeloid Leukemia: Hit Validation; further: nearly all actives have a fitted effect of over 60% in size
Conditions: AlphaScreen CBFb-His/RUNX1-biotin binding; series mostly up to 59.8 µM
Text: NIH Chemical Genomics Center [NCGC]
NIH Molecular Libraries Probe Production centers Network [MLPCN]
Assay Submitter (PI): Paul Liu
Core Binding Factor (CBF) abnormalities are associated with 20-25% of all acute myeloid leukemias (AML), of which 5-10% are further sub classified as acute myelomonocytic leukemia with eosinophilia, also known as M4Eo in the FAB classification scheme. This subtype of leukemia is usually associated with chromosome 16 inversion (p13:q22). Chromosome 16 inversion results in formation of the fusion oncogene CBFB-MYH11, which encodes the fusion protein CBF-beta-SMMHC.
It has been hypothesized that the interference of CBF-beta and RUNX1 binding could have therapeutic implications for patients with CBF mediated leukemias. We developed a CBF-beta and RUNX1 binding assay in AlphaScreenTM format and optimized it for high throughput screening to search for inhibitors. The goal of this project is to screen MLPCN's compound collection (MLSMR) for identifying the inhibitors of the interaction between CBF-beta and RUNX1 proteins as research probes. If these probes work well in the animal models, the ultimate goal of this project is to development a new drug treatment for this disease.
This assay can not be used to assess how apparent inhibitors interfere with protein binding, and whether inhibitors specifically bind to either protein. Disruption of this protein-protein interaction, through any mechanism, is the intended target activity.
The present data set was run to confirm the activity of hits from the primary screen.
NCGC Assay Protocol Summary:
Step, Parameter, Description
(1) Reagent, 3 uL CBFb-His/RUNX1-biotin mix incubated together for 20 minutes at room temperature (30 nM each)
(2) Compound or control, 23 nL compound stock solution
(3) Incubation, 15 minutes at Room temperature
(4) Reagent, 1 uL 50 ng each of beads (Nickel beads and streptavidin beads)
(5) Incubation, 90 minutes at Room temperature
(6) Detection, Excitation=365 nm Emission=440 nm, Envision reader in AlphaScreenTM mode
Keywords: MLSMR, MLPCN, NIH Roadmap, qHTS, NCGC, Core binding factor, CBF, CBF-beta, Acute myeloid leukemia
Potency means the concentration at half of the fitted maximal effect.

Sequence of Runt-related transcription factor 1 (Homo sapiens) + Core-binding factor subunit beta (Homo sapiens) (Q01196 whole entry, looked up): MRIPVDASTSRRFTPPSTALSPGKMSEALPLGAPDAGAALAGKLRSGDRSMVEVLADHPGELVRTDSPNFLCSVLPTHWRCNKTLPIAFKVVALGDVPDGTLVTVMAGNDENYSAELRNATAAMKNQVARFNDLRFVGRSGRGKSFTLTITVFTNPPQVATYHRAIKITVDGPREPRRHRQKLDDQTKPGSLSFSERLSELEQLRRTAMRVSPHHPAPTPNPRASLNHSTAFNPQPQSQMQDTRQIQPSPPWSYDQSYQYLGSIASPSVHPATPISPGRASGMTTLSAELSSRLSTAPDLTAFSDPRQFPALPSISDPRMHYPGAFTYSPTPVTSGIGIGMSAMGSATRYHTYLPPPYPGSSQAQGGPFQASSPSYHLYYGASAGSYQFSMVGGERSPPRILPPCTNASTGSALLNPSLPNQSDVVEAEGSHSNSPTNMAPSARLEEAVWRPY
Sequence of Runt-related transcription factor 1 (Homo sapiens) + Core-binding factor subunit beta (Homo sapiens) (Q13951 whole entry, looked up): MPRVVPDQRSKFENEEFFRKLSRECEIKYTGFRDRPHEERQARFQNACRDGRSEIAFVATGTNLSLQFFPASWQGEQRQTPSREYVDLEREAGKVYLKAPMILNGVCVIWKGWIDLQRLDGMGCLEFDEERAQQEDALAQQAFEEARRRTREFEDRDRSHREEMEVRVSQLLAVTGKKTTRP

Compound | Potency
CCN(CC)c1ccc(/C=N/NC(=O)c2ccco2)c(O)c1 | 31.6 µM (active)
Oc1ccc(/C=N/NC(=S)Nc2cccnc2)c(O)c1O | 1.26 µM (active)
c1cnc2ccc3ncccc3c2c1 | inactive
O=C(c1ccccc1)c1ccc2c(c1)OCCCO2 | inactive
O=C(N/N=C/c1ccccc1[N+](=O)[O-])c1cnccn1 | inactive
COc1cccc(C2/C(=C(/O)c3ccccc3)C(=O)C(=O)N2Cc2ccco2)c1 (stereo not given) | inactive
O=[N+]([O-])c1ccc2c(c1)S(=O)c1ccccc1-2 (stereo not given) | inactive
Cc1ccc(Cl)cc1NC(=S)NN | inactive
O=C(CCCCCCCCCCC(=O)NCc1cccnc1)NCc1cccnc1 | inactive
Cc1nn(C)cc1/C=N/NC(=O)c1ccco1 | inactive
O=[N+]([O-])c1ccc(O)c(/C=N/NC2=NS(=O)(=O)c3ccccc32)c1 | 2.82 µM (active)
CCCOc1ccc(CSC(=N)N)cc1C(=O)OC | inactive
O=S(=O)(Nc1cccc(CCc2ccccn2)c1)c1cc(Cl)ccc1Cl | inactive
COc1ccc(-n2c(=S)[nH]c(=O)c3cccnc32)cc1 | inactive
COc1cccc(C2Oc3ccccc3C3CC(c4cccs4)=NN32)c1 (stereo not given) | inactive
NC[C@@H](O)c1ccc(O)c(O)c1 | 2.82 µM (active)
Cc1cccc(-c2n[nH]c(=S)n2/N=C/c2cccs2)c1 | inactive
CC(C)(C)OC(=O)N1CCC[C@H]1c1nnc(SCc2ccccc2)o1 | inactive
COCc1cc(=O)[nH]c2c1c(-c1ccccc1)nn2C | inactive
NC(=O)C1CCN(c2c([N+](=O)[O-])cc(C(F)(F)F)cc2[N+](=O)[O-])CC1 | inactive
CC(C)c1nc(C#N)c(NN)o1 | inactive
O=C1Nc2ccccc2C1(O)Cc1ccccn1 (stereo not given) | inactive
O=C1CSC(=S)N1/N=C/c1ccc(O)c(O)c1O | 0.562 µM (active)
COc1ccc(C2=NOC(CNC(=O)c3ccccc3Br)C2)c(OC)c1 (stereo not given) | inactive

Compound | Potency
Cn1c(=O)c2c(nc(N3CCOCC3)n2C/C=C/c2ccccc2)n(C)c1=O | inactive
COc1ccccc1/C=C/C=N/n1c(-c2ccccn2)n[nH]c1=S | 11.2 µM (active)
CC1CC(=O)Nc2ccccc2N1S(=O)(=O)c1ccc(Cl)cc1 (stereo not given) | inactive
COC(=O)c1cc(NS(=O)(=O)c2ccc(F)cc2)ccc1N1CCOCC1 | inactive
O=S(=O)(c1ccc2nc(-c3ccco3)c(-c3ccco3)nc2c1)N1CCOCC1 | 5.46 µM (active)
OCc1ncc(-c2ccccc2)s1 | inactive
O=c1[nH]nc(N2CCOCC2)c(=O)[nH]1 | inactive
Cc1cc(NC(=O)Nc2cc(Cl)ccc2C)no1 | inactive
CCOC(=O)c1c(C)n(C)c2ccc(OC)c(NC(=O)CCN3CCC(Cc4ccccc4)CC3)c12 | inactive
CCCCn1cc([N+](=O)[O-])nc1C | inactive
Cc1ccc(/C=N/n2c(-c3ccncc3)n[nH]c2=S)s1 | inactive
CC(=O)Oc1cc2cccc(OC(C)=O)c(=O)c2c(OC(C)=O)c1OC(C)=O | 1.12 µM (active)
COc1cccc2c1NC(C(=O)O)C1CC=CC21 (stereo not given) | 14.1 µM (active)
CC(C)(C)OC(=O)N[C@@H](Cc1ccccc1)c1nnc(SCC(N)=O)o1 | inactive
COC(=O)CC1C(=O)NC(C)=C1C(=O)OC (stereo not given) | inactive
O=C(CN1CCN(C(c2ccccc2)c2ccccc2)CC1)N1N=CCC1c1ccccc1 (stereo not given) | inactive
Cc1cc([N+](=O)[O-])nn1CC(=O)N/N=C/c1ccccc1F | inactive
COC(=O)[C@H](CC(C)C)NC(=O)NCCC1=CCCCC1 | inactive
COc1ccc2[nH]c(=O)c(CN(C(=O)c3cccnc3)c3ccc(C)cc3C)cc2c1 | inactive
O=C(O)c1ccccc1N/N=C/c1cc(Br)cc(Br)c1O | inactive
CC(C)(NC(=O)c1cc(Cl)c2ccccc2c1O)C(=O)O | inactive
CCCCNC(=O)Nc1ccccc1CC | inactive
O=C(O)c1ccc(/C=N\Nc2ccc(S(=O)(=O)N3CCOCC3)cc2[N+](=O)[O-])cc1 | inactive
CCOc1ccc(OCc2ccc(C(=O)NN)o2)cc1 | inactive

Compound | Potency
CC(Cc1c[nH]c2ccccc12)C(=O)O (stereo not given) | 12.2 µM (active)
CCOC(=O)C(=CNNc1c(C)csc1C(=O)OC)C(=O)OCC | inactive
COCCCN1CCN(C2Cc3ccccc3Sc3ccc(Cl)cc32)CC1 (stereo not given) | 12.2 µM (active)
COc1ccccc1C1CCN(C(=O)c2ccco2)CC1 | inactive
Cc1nn(-c2ccccc2)c(NC(=O)c2cccs2)c(-c2ccccc2Cl)c1=O | inactive
CCNC(=O)NC(=O)c1csc([N+](=O)[O-])c1 | inactive
Fc1ccc(-c2cc(-c3cccs3)cc(-c3ccccc3)n2)cc1 | inactive
CC(=O)c1c(C)nc(Nc2nc3ccccc3s2)nc1C | inactive
CCOC(=O)c1nnn2c1nc(N1CCN(C)CC1)c1ccccc12 | inactive
c1ccc(-c2nnc(N3CCN(c4ccccc4)CC3)nc2-c2ccccc2)cc1 | inactive
CN1CCN(c2nnc(-c3ccccc3)c(-c3ccccc3)n2)CC1 | inactive
CCCCCCC(=O)N(O)C1CC(=O)N(c2ccc(F)cc2)C1=O (stereo not given) | inactive
COc1ccccc1C1CCN(C(=O)c2cccs2)CC1 | inactive
N[C@H](Cc1ccc(O)c(O)c1)C(=O)O | 8.91 µM (active)
C=CCn1c(SCc2ccccc2Cl)nnc1-c1sc2nc(C)cc(C)c2c1N | inactive
COc1ccc(/C(C)=N/NC(=O)Cn2nc([N+](=O)[O-])cc2C)cc1 | inactive
Cc1cccc(NC(=S)N(CCN(C)C)C(C)c2ccccn2)c1 (stereo not given) | 6.87 µM (active)
O=C(N/N=C/c1ccc(Br)s1)c1ccco1 | inactive
CC1=NNC(=O)C1Cc1ccc(F)cc1 (stereo not given) | inactive
COC(=O)[C@H](CC(C)C)NC(=O)N1CCCCC1C (stereo not given in full) | inactive
Cc1ccccc1NC(=S)N(CCN(C)C)C(C)c1ccccn1 (stereo not given) | 4.86 µM (active)
c1ccc(-n2ncc3cccnc32)cc1 | inactive
